Compound activity: PubChem, National Center for Advancing Translational Sciences (NCATS)
PI5P4K alpha inh = PI5P4K alpha (human) kinase inhibition. P48426. PI5P4Kalpha enzyme, ADP-Glo luminescence, 60 min; stronger effect = lower value. max response, %. 330,000 tested, 1.2% active. AID 652105; active = max response of -50% or lower; inconclusive = between -30% and -50%; inactive = -30% or higher; note: value at the top dose of about 77 µM; % is set by controls: 0 for no effect and ±100 for the full control effect
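ADP-Glo luminescence end-point read after a 60 min room-temperature kinase reaction of PI5P4Kalpha plus substrate, initiated with ATP at 5 microM final. Buffer: 0.038 M HEPES pH 7.4, EGTA, 0.1% CHAPS, 5% DMSO.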
POLK inh = DNA polymerase kappa (human) inhibition; Q9UBT6; purified Pol kappa, fluorescent DNA synthesis assay, 10 min; Potency, µM (highest dose often 107 µM), for the others: at the top dose activity, negative = inhibition, usual class: inhibitors; 400,000 tested, 0.53% active; note: potency is the fitted concentration of half-maximal effect; % is set by controls: 0 for no effect and ±100 for the full control effect
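Enzyme at 10 nM met test compounds for 15 min at room temperature. Substrate addition (50 nM final) began the reaction, which was monitored by fluorescence at 0 and 10 min.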
Pol eta inh = inhibitors of human DNA polymerase eta | Q9Y253 | recombinant Pol eta, fluorescent DNA replication assay | Potency, µM (top dose mostly 114 µM), for inactives: at the highest dose activity change, negative = inhibition, usual class: inhibitors | 390,000 tested, 1.2% active | AID 588591; note: potency is the fitted concentration of half-maximal effect; % is set by controls: 0 for no effect and ±100 for the full control effect
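Pol eta at 10 nM preincubated with compounds 15 min at room temperature; reaction started with fluorescent substrate (50 nM final) and read kinetically at 0 and 10 min.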
Pol iota inh = DNA polymerase iota (human) inhibition | Q9UNA4 | Pol iota fluorescent replication assay, 10 min | Potency, µM (doses to about 115 µM), inactives show top-dose activity, negative = inhibition, hits mostly inhibitors | 390,000 tested, 1% active; note: potency is the fitted concentration of half-maximal effect
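Pol iota at 10 nM preincubated 15 min with compounds at room temperature; reaction started with fluorescent substrate, 50 nM final. Fluorescence read kinetically at 0 and 10 min; buffer-only wells as negative control.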
Pol beta inh = blocks human DNA polymerase beta activity | P06746 | Pol beta primer extension/strand displacement, fluorescence kinetic | Potency, µM (top dose mostly 114 µM), for the others: at the highest dose activity change, negative = inhibition, actives largely listed as inhibitors | 340,000 tested, 1.3% active | AID 485314; note: potency is the fitted concentration of half-maximal effect; % is set by controls: 0 for no effect and ±100 for the full control effect
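Values derive from four-parameter Hill fits of normalized kinetic data: reads at 0 and 10 min following addition of 50 nM substrate to 10 nM Pol beta preincubated 15 min with compound.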
PI4K2A inh = inhibitors of human PI4K2A; Q9BTU6; purified PI4K2A, ADP-Glo luminescence, 1 h; stronger effect = lower value; 420,000 tested, 0.13% active; activity change, negative = inhibition, % at 76.9 µM; in the data active = activity change below about -50%; inconclusive = mostly about -30% to -49%;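 note: -100% = wells without enzyme as full effect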
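In this quantitative HTS, ADP production by PI4K2A was quantified luminescently after 1 h at ambient temperature; 100 microM adenosine served as plate-quality control.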
* hit, by the source's call; [ ] = remark or other dose. This is a sample that favours compounds with a hit; in the whole collection about 2.8% have one here. Unless noted, calls come from the whole dose curve; as a rule, active = well fitted inhibition curve with a large enough effect; inconclusive = small, poorly fitted or top-dose-only effect, or another doubt; inactive = no such curve, though single readings can be large or run the other way.

O=C(COC(=O)c1ccc(S(=O)(=O)NCc2ccco2)cc1)NCCC1=CCCCC1 was read as PI5P4K alpha inh -19.1, POLK inh inconclusive, Pol eta inh inconclusive, Pol iota inh inconclusive, Pol beta inh 44.7µM* and PI4K2A inh -7.1.
Screening CCOC(=O)c1ccc(NC(=O)CSc2nnc(-c3ccncc3)n2-c2ccccc2)cc1 returned POLK inh -9.7%[60.1 µM], Pol eta inh -0.2%, Pol iota inh -18.7%, Pol beta inh 2.24µM* and PI4K2A inh -6.7.
COc1ccc(-c2ccc(C3C4C=CCC(C)C4C(=O)N3Cc3ccccc3)c(F)c2)cc1C (stereo not drawn) was read as POLK inh inconclusive and Pol iota inh inactive.
`O=C(O)CCN1C(=O)/C(=C\c2ccc(-c3nc4ccccc4s3)o2)SC1=S` gave PI5P4K alpha inh -27.5, POLK inh -23.9%, Pol eta inh 2.51µM*, Pol iota inh -19.1%, Pol beta inh inconclusive and PI4K2A inh 1.9.
CN(Cc1ccccc1)S(=O)(=O)c1ccc2[nH]c(=O)ccc2c1 was read as PI5P4K alpha inh -27.3, POLK inh -17.4%, Pol eta inh -8.5%, Pol iota inh inconclusive, Pol beta inh 31.6µM* and PI4K2A inh -1.0.
`Cc1ccc(C(=O)Oc2coc(CSc3nnc(NC(=O)c4cccs4)s3)cc2=O)cc1` gave PI5P4K alpha inh inconclusive, POLK inh inconclusive, Pol eta inh inconclusive, Pol iota inh inconclusive, Pol beta inh 25.1µM* and PI4K2A inh 0.6.
CCn1c2ccccc2c2cc(NC(=O)c3ccc(=O)oc3)ccc21 was read as PI5P4K alpha inh -11.4, POLK inh inconclusive, Pol eta inh inconclusive, Pol iota inh 50.1µM*, Pol beta inh inconclusive and PI4K2A inh -20.6.
CC1=C(C(=O)OCc2ccccc2)C(c2ccc(Cl)cc2)NC(=O)N1CCCC(=O)O (stereo not drawn) was read as PI5P4K alpha inh -99.5*, POLK inh 6.6%, Pol eta inh -9.6%, Pol iota inh -14.3%, Pol beta inh 31.3% and PI4K2A inh -5.1.
For O=C(COC(=O)/C=C/c1ccccc1)NCc1ccco1 the results were PI5P4K alpha inh -11.6, Pol eta inh -4.0% and PI4K2A inh -0.8.
For O=C(Nc1ccc(-c2nnc(-c3ccccc3)o2)cc1)C(F)(F)F the results were PI5P4K alpha inh -2.8, POLK inh -15.9%, Pol eta inh 10.0%, Pol iota inh 5.4%, Pol beta inh 29.3% and PI4K2A inh 0.0.
Screening COc1cc(NC(=O)C2CCCN(S(=O)(=O)c3ccc4c(c3)CCCN4C(C)=O)C2)cc(OC)c1 (stereo not drawn) returned PI5P4K alpha inh 3.8, POLK inh -15.1%, Pol eta inh -10.4%, Pol iota inh -1.7%, Pol beta inh 3.2% and PI4K2A inh -1.7.
Screening CC(=O)NC1=NC(=O)/C(=C/c2cc(C)n(-c3ccc(NC(C)=O)cc3)c2C)S1 returned PI5P4K alpha inh 3.3, POLK inh -18.5%, Pol eta inh -2.7%, Pol iota inh -8.3%, Pol beta inh 10.3% and PI4K2A inh 1.9.
O=C(NC(=S)Nc1ccc(NC(=O)c2cccs2)cc1)c1cc2ccccc2o1 was read as PI5P4K alpha inh 1.7, POLK inh -15.1%, Pol eta inh inconclusive, Pol iota inh 2.7%, Pol beta inh 12.6µM* and PI4K2A inh -2.2.
Cc1sc(-n2cccc2)c(C(=O)O)c1C was read as POLK inh -32.3%, Pol eta inh 89.1µM*, Pol iota inh inconclusive, Pol beta inh inconclusive and PI4K2A inh -4.2.
For O=C(c1ccc2c(c1)N(Cc1ccccc1F)C(=O)c1ccccc1S2(=O)=O)N1CCCCCC1 the results were POLK inh -22.2%, Pol eta inh -15.7%, Pol iota inh 7.9%, Pol beta inh -9.7% and PI4K2A inh 0.5.
For COc1ccc(CC(=O)Nc2sc3c(c2C(N)=O)CCCC3)cc1 the results were PI5P4K alpha inh -25.0, POLK inh -5.9%, Pol eta inh -12.1%, Pol iota inh 46.2%, Pol beta inh 33.1% and PI4K2A inh -1.5.
